Experimental data published in the supplement of paper PMC13380429.

Test system: Vero E6 infected with SARS-CoV-2
Assay: inhibition of SARS-CoV-2 cytopathic effect; higher = more antiviral protection, active = above 15
Settings: 48 h

Measured: inhibition of SARS-CoV-2 cytopathic effect

Nc1nccs1 [aminothiazole]
inactive: 1 nM -0.84% | 8.33 nM 1.04% | 100 nM 0.28% | 833.33 nM 2.14% | 10000 nM 1.48%

CN(C)CCN1C(=O)c2cccc3cc(N)cc(c23)C1=O [amonafide]
inactive: 1 nM 4.04% | 8.33 nM 2.14% | 100 nM 1.57% | 833.33 nM 3.27% | 10000 nM -6.16%

C[C@](O)(COc1ccc(C#N)cc1)C(=O)Nc1ccc(C#N)c(C(F)(F)F)c1 [ostarine]
inactive: 1 nM -0.2% | 8.33 nM -1.03% | 100 nM 1.02% | 833.33 nM -1.16% | 10000 nM 1.37%

Cn1c(-c2ccccc2)nnc1S(C)(=O)=O
inactive: 1 nM 2.45% | 8.33 nM -0.41% | 100 nM 0.33% | 833.33 nM -0.57% | 10000 nM 2.92%

COc1ccc(C(=O)c2c(C)n(CCN3CCOCC3)c3cc(I)ccc23)cc1
inactive: 1 nM -3.57% | 8.33 nM -3.84% | 100 nM -3.42% | 833.33 nM -0.63% | 10000 nM 2.05%

Nc1ccc(S(=O)(=O)Nc2ccccn2)cc1 [sulfapyridine]
inactive: 1 nM -1.16% | 8.33 nM 0.08% | 100 nM 0.38% | 833.33 nM -1.04% | 10000 nM -4.35%

Cc1ccc(NC(=O)C(C)C)cc1C1CCN(Cc2ccc(Oc3ccc(F)c(F)c3)cc2)CC1
inactive: 1 nM -0.1% | 8.33 nM -1.41% | 100 nM -2.07% | 833.33 nM -4.89% | 10000 nM -10.5%

CCCc1c(OCC(O)COc2ccc3c(=O)cc(C(=O)O)oc3c2CCC)ccc(C(C)=O)c1O (stereo not given)
inactive: 1 nM 3.39% | 8.33 nM -0.15% | 100 nM 3.25% | 833.33 nM 6.19% | 10000 nM 3.02%

CC1(C)[C@@H]2C[C@@H](O)[C@@](C)(O)[C@H]1C2 [2,3-cis/exo-pinanediol]
inactive: 1 nM -0.96% | 8.33 nM 1.89% | 100 nM 2.23% | 833.33 nM -0.64% | 10000 nM 2.13%

CC(=O)N[C@H](Cc1ccc2ccccc2c1)C(=O)N[C@H](Cc1ccc(Cl)cc1)C(=O)N[C@H](Cc1cccnc1)C(=O)N[C@@H](CO)C(=O)N[C@@H](Cc1ccc(O)cc1)C(=O)N[C@H](CCCNC(N)=O)C(=O)N[C@@H](CC(C)C)C(=O)N[C@@H](CCCNC(=N)N)C(=O)N1CCC[C@H]1C(=O)N[C@H](C)C(N)=O [cetrorelix]
inactive: 1 nM -4.73% | 8.33 nM -2.29% | 100 nM 5.4% | 833.33 nM 5.13% | 10000 nM 8.43%

CCn1c(=O)c(-c2ccc(Cl)cc2Cl)cc2cnc(Nc3ccc(N4CCNCC4)c(F)c3)nc21
inactive: 1 nM -1.29% | 8.33 nM -2.53% | 100 nM -1.93% | 833.33 nM -6.85% | 10000 nM -4.65%

Cc1cn([C@H]2O[C@@H](CO)[C@H](O)[C@H]2F)c(=O)[nH]c1=O [clevudine]
inactive: 1 nM 3.12% | 8.33 nM -0.16% | 100 nM 1.71% | 833.33 nM 2.27% | 10000 nM 1.38%

O=C(c1c2ccccc2cc2ccccc12)N1CCC(N2CCC[C@@H](C(=O)N3CCOCC3)C2)CC1
inactive: 1 nM -1.36% | 8.33 nM -0.08% | 100 nM -0.31% | 833.33 nM -1.35% | 10000 nM -6.08%

CCC(=O)c1ccc(OCC(O)CN2CCN(c3ccccc3)CC2)cc1 (stereo not given) [centpropazine]
inactive: 1 nM -4.09% | 8.33 nM -0.61% | 100 nM -2.65% | 833.33 nM -0.96% | 10000 nM -0.58%

CN1CCN(C(c2ccccc2)c2ccccc2)CC1 [cyclizine]
inactive: 1 nM -1.86% | 8.33 nM -1.86% | 100 nM -1.97% | 833.33 nM -0.45% | 10000 nM 0.42%

COc1ccc(/C=C2\CCCN=C2c2cccnc2)c(OC)c1
inactive: 1 nM -0.63% | 8.33 nM 0.1% | 100 nM 0.18% | 833.33 nM 1.08% | 10000 nM 2.4%

CCOC(=O)N[C@@H]1CC[C@@H]2[C@@H](C1)C[C@H]1C(=O)O[C@H](C)[C@H]1[C@H]2/C=C/c1ccc(-c2cccc(F)c2)cn1 [vorapaxar]
inactive: 1 nM -1.52% | 8.33 nM -0.15% | 100 nM -0.3% | 833.33 nM -0.44% | 10000 nM 0.22%

O=C(/C=C/c1c(C(=O)O)[nH]c2cc(Cl)cc(Cl)c12)Nc1ccccc1 [gavestinel]
inactive: 1 nM -3.94% | 8.33 nM -3.2% | 100 nM -2.69% | 833.33 nM -2.17% | 10000 nM -3.95%

C[C@]12CC[C@@H]3c4ccc(OC(=O)c5ccccc5)cc4CC[C@H]3[C@@H]1CC[C@@H]2O [estradiol-benzoate]
inactive: 1 nM -5.16% | 8.33 nM -2.11% | 100 nM -2.68% | 833.33 nM -4.8% | 10000 nM -5.99%

O=C(CC1NCCCC1O)Cn1cnc2cc(Br)c(Cl)cc2c1=O (stereo not given) [halofuginone]
inactive: 1 nM -3.21% | 8.33 nM -1.77% | 100 nM -2.82% | 833.33 nM 12.3% | 10000 nM -13.9%

C[n+]1ccccc1C=NO [pralidoxime]
inactive: 1 nM 1.86% | 8.33 nM 0.25% | 100 nM 0.14% | 833.33 nM 0.94% | 10000 nM 1.11%

CCCCCCCCN=c1ccn(CCCCCCCCCCn2ccc(=NCCCCCCCC)cc2)cc1 [octenidine]
inactive: 1 nM 0.26% | 8.33 nM 2.35% | 100 nM 0% | 833.33 nM -7.17% | 10000 nM -19.8%

O=C(CCCN1CCC(O)(c2ccc(Br)cc2)CC1)c1ccc(F)cc1 [bromperidol]
inactive: 1 nM 3.91% | 8.33 nM 3.53% | 100 nM 2.65% | 833.33 nM -0.17% | 10000 nM -3.61%

CC(C)NNC(=O)c1ccncc1 [iproniazid]
inactive: 1 nM 0.77% | 8.33 nM -0.06% | 100 nM 0.89% | 833.33 nM 0.46% | 10000 nM -1.76%

CN(C)C(=O)Oc1cc(OC(=O)N(C)C)cc(C(O)CNC(C)(C)C)c1 (stereo not given) [bambuterol]
inactive: 1 nM -2.95% | 8.33 nM -0.79% | 100 nM -1.68% | 833.33 nM -1.56% | 10000 nM -1.86%

COc1cc(OC)c(OC)cc1C=O [asaraldehyde]
inactive: 1 nM -1.46% | 8.33 nM -1.92% | 100 nM -1.24% | 833.33 nM -1.97% | 10000 nM 0.07%

CCC(=O)O[C@@H](O[P@@](=O)(CCCCc1ccccc1)CC(=O)N1C[C@H](C2CCCCC2)C[C@H]1C(=O)O)C(C)C [fosinopril]
inactive: 1 nM -0.77% | 8.33 nM 0.8% | 100 nM 2.37% | 833.33 nM 1.19% | 10000 nM 3.18%

O=C1CCc2cc(OCCCCc3nnnn3C3CCCCC3)ccc2N1 [cilostazol]
inactive: 1 nM -1.01% | 8.33 nM -0.9% | 100 nM 1.96% | 833.33 nM -0.77% | 10000 nM -0.84%
